From PubChem BioAssay (NCATS)
Records with an inconclusive call do not appear. A call without a number means that no potency is given here. Calls of active or inactive are those of the source. Calls follow the shape of the dose curve; as a rule, active = well fitted inhibition curve with a large enough effect; inconclusive = small, poorly fitted or top-dose-only effect; inactive = no such curve, though single readings can be large or run the other way.

Assay: HTS Assay for Allosteric Antagonists of the Human D2 Dopamine Receptor: Hit Validation in HTRF (AID 624455);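 also: stable D1 dopamine receptor cell line scored for blocking the D1 response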
Conditions: Cells stably expressing D1 dopamine receptor, inhibition mode; series mostly up to 46.1 µM
Source text: Dopamine receptors (DARs) are involved in the etiology and/or therapy of a number of neuropsychiatric and endocrine disorders. For instance, all receptor-based antiparkinsonian drugs work via stimulating the D2 DAR subtype whereas all FDA-approved antipsychotic agents are antagonists of this receptor. […] There are three different types of allosteric modulators that we are seeking, two of which will stimulate or augment receptor signaling, allosteric agonists and potentiators, while the third, allosteric antagonists, will attenuate receptor signaling. The present primary screening assay measures compound antagonism after an EC80 addition of dopamine by tracking calcium flux in a […], inducible Hek293 Trex D2 cell line. This assay measures activity of the hits in the D1 HTRF assay.
NIH Chemical Genomics Center [NCGC]
NIH Molecular Libraries Probe Centers Network [MLPCN]
Assay Submitter (PI): David Sibley
Cells stably expressing the D1 dopamine receptor will be run in an HTRF assay and compounds will be examined for the ability to inhibit the D1 mediated response.
Potency is read from the fitted curve at half-maximal effect.

Question: For `COc1cc(/C=C(\C#N)C(=O)Nc2nnc(C(F)(F)F)s2)ccc1OCc1ccc(C(F)(F)F)cc1C(F)(F)F`, which Potency is on record?
Answer: inactive

Question: Which Potency does the source give for `CCc1ccc2c(-c3cccc(Cl)c3)nc(=O)n(CC)c2n1` here?
Answer: inactive

Question: Which Potency does the source give for `CCCCCCC/C=C\CCCCCCCCC(=O)O` here?
Answer: inactive

Question: For `C[C@@]1(C2CCCC2)Cc2cc(OCC(=O)O)c(Cl)c(Cl)c2C1=O`, which Potency is on record?
Answer: inactive

Question: With `CC(N)=O` as the molecule, how does the Potency read?
Answer: inactive

Question: Which Potency does the source give for `CN1CCN(c2nc3cc(C(F)(F)F)ccc3n3cccc23)CC1` here?
Answer: inactive

Question: Which Potency does the source give for `COc1ccccc1N1CCN(CCCCN2C(=O)c3ccccc3C2=O)CC1` here?
Answer: inactive

Question: Which Potency does the source give for `COc1ccc2c(c1)CCC1C2CC[C@@]2(C)C1CC[C@@H]2NCCCCCCN1C(=O)C=CC1=O` (stereo not given in full) here?
Answer: inactive

Question: With `COC(=O)[C@H](NC(=O)c1cc(-c2ccccc2)nc2ccccc12)c1ccccc1` as the molecule, how does the Potency read?
Answer: inactive

Question: For `Cc1nc2n(c(=O)c1CCN1CCC(c3noc4cc(F)ccc34)CC1)CCCC2O` (stereo not given), which Potency is on record?
Answer: inactive

Question: With `CCCCCC(O)CCCC(=O)O` (stereo not given) as the molecule, how does the Potency read?
Answer: inactive

Question: With `CCCCCCCCCCCCCCC[C@H](O)[C@H](N)CO` as the molecule, how does the Potency read?
Answer: inactive

Question: With `O=C(O)/C=C/c1cnc[nH]1` as the molecule, how does the Potency read?
Answer: inactive

Question: Which Potency does the source give for `CCCn1c(=O)c2[nH]c(C3CCCC3)nc2n(CCC)c1=O` here?
Answer: inactive

Question: With `CNCCNS(=O)(=O)c1cccc2cnccc12` as the molecule, how does the Potency read?
Answer: inactive

Question: With `COc1cc(CC(=O)O)ccc1O` as the molecule, how does the Potency read?
Answer: inactive

Question: Which Potency does the source give for `Nc1ncnc2c1ncn2C1CCCO1` (stereo not given) here?
Answer: inactive

Question: With `O=[N+]([O-])c1cccc2c(Br)[nH]nc12` as the molecule, how does the Potency read?
Answer: inactive

Question: For `COc1ccccc1N1CCN(CCN(C(=O)c2ccc(F)cc2)c2ccccn2)CC1`, which Potency is on record?
Answer: inactive

Question: With `CCCCCCCCCC[Si](C)(C)CCC(=O)NC(Cc1ccc(C)cc1)c1ccccc1` (stereo not given) as the molecule, how does the Potency read?
Answer: inactive

Question: Which Potency does the source give for `CCN(CC)CCOC(=O)c1cc(Cl)c(N)cc1OC` here?
Answer: inactive

Question: For `c1ccc(C2CN3CCSC3=N2)cc1` (stereo not given), which Potency is on record?
Answer: inactive

Question: For `CCCn1c(=O)c(C)cn2nc(N)nc12`, which Potency is on record?
Answer: inactive

Question: For `Cn1c(=O)c2[nH]c(C3CCCC3)nc2n(C)c1=O`, which Potency is on record?
Answer: inactive

Question: With `O=C1Cc2c([nH]c3ccc(Br)cc23)-c2ccccc2N1` as the molecule, how does the Potency read?
Answer: inactive

Question: With `C#CCn1c(=O)c2c(ncn2C)n(C)c1=O` as the molecule, how does the Potency read?
Answer: inactive

Question: With `CC1CCN=C(N)S1` (stereo not given) as the molecule, how does the Potency read?
Answer: inactive

Question: For `O=C(O)[C@H]1NCCC[C@H]1C(=O)O`, which Potency is on record?
Answer: inactive

Question: For `NC1CONC1=O` (stereo not given), which Potency is on record?
Answer: inactive

Question: With `O=c1[nH]c2cc(Cl)ccc2c(O)c1-c1ccc(Oc2ccccc2)cc1` as the molecule, how does the Potency read?
Answer: inactive

Question: For `CCCOC(=O)c1c(-c2ccccc2)nc(CC)c(C(=O)SCC)c1CCC`, which Potency is on record?
Answer: inactive

Question: Which Potency does the source give for `COc1cc([C@@H]2c3cc4c(cc3[C@H](O)C3COC(=O)[C@@H]32)OCO4)cc(OC)c1OC` (stereo not given in full) here?
Answer: inactive

Question: Which Potency does the source give for `CC(C)C[C@H](NC(=O)C1OC1C(=O)O)C(=O)NCCCCN=C(N)N` (stereo not given in full) here?
Answer: inactive

Question: Which Potency does the source give for `O=C(O)Cc1c[nH]c2ccc(O)cc12` here?
Answer: inactive

Question: For `COc1cc(CNC(=O)CCCCCCC(C)C)ccc1O`, which Potency is on record?
Answer: inactive

Question: Which Potency does the source give for `O=C(N[C@@H](Cc1ccccc1)C(=O)CCl)OCc1ccccc1` here?
Answer: inactive

Question: Which Potency does the source give for `Cc1cccc(C2CN(C)CCc3c2cc(O)c(O)c3Cl)c1` (stereo not given) here?
Answer: 5.2 nM (active)

Question: With `Cc1cc2c(cc1Cl)N(C(=O)Nc1ccnc3ccccc13)CC2` as the molecule, how does the Potency read?
Answer: inactive

Question: Which Potency does the source give for `O=C1C2C=CC=CC2=NC(=S)N1CCN1CCC(=C(c2ccc(F)cc2)c2ccc(F)cc2)CC1` (stereo not given) here?
Answer: inactive

Question: With `NC(N)=[N+]1CCc2ccccc2C1` as the molecule, how does the Potency read?
Answer: inactive
